Laboratory results: PubChem BioAssay (NCI)
This is part of a sample that, as a whole, favours compounds with a hit. Of some 79,000 tested, about 15% had one in any assay. A number with no mark means an inactive call. Active and inactive are the calls of the source. Cut-off read from the data, not from the text of the source: active = growth inhibition above about 70%; inactive = the rest.

assay: NCI Yeast Anticancer Drug Screen. Data for the rad50 strain (AID 155);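 note: 0% = growth of vehicle-only cultures of the same strain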; settings: S. cerevisiae rad50 strain growth inhibition; at 50.0 µM; hits give high values
Procedure: Growth inhibition of yeast strains with defined genetic alterations is measured as a screen for potential anti-cancer activity. Selected strains with alterations in DNA damage repair or cell cycle control were exposed to compounds and growth inhibition was measured relative to vehicle treated controls. The strain used in this assay is rad50

Row | SMILES | growth inhibition
1 | CCCCCCCCCCCCCCCC[N+](C)(C)CC#CCCl | -3.15%
2 | C/C(=C1/CCOC1=O)c1cccc(/C(C)=C2\CCOC2=O)c1 | 3.9%
3 | NC(=O)NNC(=O)Cc1ccccc1 | 1.35%
4 | OCCNCc1ccc2c(c1)OCO2 | -4.1%
5 | O=[N+]([O-])c1ccc2c3c(ccc([N+](=O)[O-])c13)CC2 | -9.35%
6 | CC/C(=C\c1ccc(Cl)cc1)c1ccncc1 | 99.2% (active)
7 | CCCCNS(=O)(=O)c1ccc(-c2ccc3c(c2)-c2ccc(S(=O)(=O)NCCCC)cc2S3(=O)=O)cc1 | 28.3%
8 | C=C(C)c1ccccc1N | -1.75%
9 | Cc1ccc(N=C(N)N)cc1 | -1.25%
10 | C[n+]1cc(-c2ccccc2)cc2ccccc21 | -1.4%
11 | NC1=Nc2cc(Cl)ccc2Sc2nc3ccccc3n21 | -18.4%
12 | O=[N+]([O-])c1cc([N+](=O)[O-])c(C(Cl)C(Cl)c2ccccc2)cc1C(Cl)C(Cl)c1ccccc1 (stereo not given) | 2.4%
13 | CCOCCOC(=O)c1ccc(C(C)C)cc1 | 4.9%
14 | COC1OC(CN)C(O)C(O)C1O (stereo not given) | 0.15%
15 | c1ccc(CCN2CCN(CCc3ccccn3)CC2)nc1 | 6.25%
16 | c1ccc2c(c1)ccc1cc3c(ccc4ccccc43)cc12 | 15.3%
17 | c1ccc(-c2nnnn2-c2ccccc2)cc1 | -0.5%
18 | CCCCCCCCC/C=C\C(=O)O | 4.6%
19 | CCc1ccc(S(N)(=O)=O)cc1 | 11.1%
20 | CC(=O)N1c2ccccc2C23CCN4CC5=CCOC(O)C(C5CC42)C13 (stereo not given) | -20.1%

Row | SMILES | growth inhibition
21 | COc1ccc(CNc2ccccc2)cc1 | -2%
22 | CC1CCCN(C(=O)Nc2ccc([N+](=O)[O-])cc2)C1 (stereo not given) | 41.1%
23 | CC(C)c1ccc(C(=O)OCCBr)cc1 | 18.7%
24 | Cc1ccc(SCCSc2ccc(C)cc2)cc1 | 17.7%
25 | CC(C)(C)C(=O)OCC1C(=O)OCC1C(=O)N1Cc2cc3ccccc3nc2C1 (stereo not given) | -7.7%
26 | COC(=O)C1(CCSc2ccccc2)CCCC1=O (stereo not given) | 29.3%
27 | Cc1ccc2[nH]c(C)c(C(=O)c3cccnc3)c2c1 | -7.55%
28 | C=C1C(=O)C=C2C=C3C(=O)C(C)(C)C[C@]3(O)C12C (stereo not given in full) | 84.3% (active)
29 | CCOC(=O)c1ccc(-c2ccccc2)cc1 | -44.2%
30 | COc1cc2cc3c4ccc(OC)c(OC)c4cc[n+]3c(C)c2cc1OC (tested in a mixture with another compound) | 98.1% (active)
31 | C=C1C(=O)OC2/C=C(\C)C(O)CC(O)C(C)(O)CC(OC(=O)/C(C)=C/C)C12 (stereo not given) | -0.7%
32 | O=[N+]([O-])c1ccc(N=CNc2ccc([N+](=O)[O-])cc2)cc1 | -15.9%
33 | C=C(N1CCCCC1)N1CCCCC1 | -2.75%
34 | CC1CN(C(=S)Nc2ccccc2)CCN1c1ccccc1 (stereo not given) | 4.15%
35 | COC1=C(OC)C(=O)C2=C(OCO2)C1=O | -1.05%
36 | CC(C)CCNc1ncnc2[nH]ncc12 | -16.5%
37 | O=C(c1ccc(F)cc1)C1CC1 | 3.7%
38 | CCCCCCCCCCCC(=O)OCCSC#N | -7.45%
39 | COc1ccc(-c2cc3cc(OC)c(OC)cc3c[n+]2C)cc1OC | 28.3%
40 | CCOC(=O)NC(C)=O | -10.4%
